An excerpt weighted towards active compounds, which were near 17% of everything screened.
DT40 TDP1 no CPT: qHTS for Inhibitors of human tyrosyl-DNA phosphodiesterase 1 (TDP1): qHTS in cells in absence of CPT; DT40 Tdp1-/- hTDP1 cells, no CPT, ATP luminescence, 48 h; 420,000 tested, 15% active; Potency, µM (doses to about 46.2 µM), without a hit: top-dose activity change, negative = growth inhibition, hits mostly inhibitors; also: % is scaled to controls: 0 for no effect and ±100 for the full control effect; nearly all actives have a fitted effect of over 55% in size
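Compound effects on proliferation are scored in DT40 Tdp1-/-;hTDP1 cells in the absence of CPT. ATP levels (CellTiter-Glo luminescence) are recorded after a ≥48 hr, 37 °C incubation.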
HepG2 viability: HepG2 cytotoxicity, counter-screen for TGF-b inhibitors | HepG2 CAGA-GFP viability, ATP luminescence, 18 h | 410,000 tested, 0.76% active | Potency, µM (highest dose often 46.1 µM), for the others: top-dose activity change, negative = cytotoxicity, hits mostly cytotoxic
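HepG2 CAGA-GFP cells (1000/well, DMEM with 1% FBS) received compound, then TGF-beta at 500 pg/mL final, and were incubated 18 hours at 37 degrees C. Viability was read by CellTiter-Glo luminescence. Media-only wells were set as complete cell-killing and DMSO as no toxicity.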
TDP1 cell CPT: growth inhibition of DT40 Tdp1-/-;hTDP1 cells with camptothecin (screen for TDP1 inhibitors) | chicken DT40 Tdp1-/-;hTDP1 cells + 20 nM CPT, ATP luminescence, 48 h | Potency, µM (highest dose often 46.2 µM), without a hit: at the top dose activity change, negative = growth inhibition, actives largely listed as inhibitors | 420,000 tested, 12% active; also: % is scaled to controls: 0 for no effect and ±100 for the full control effect; nearly all actives have a fitted effect of over 55% in size
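Chicken DT40 Tdp1-/- cells stably complemented with human TDP1 were seeded at 400 cells/well in medium containing 20 nM camptothecin, exposed to pin-transferred compounds, and grown at 37 °C for at least 48 hr. Viability was read as ATP luminescence.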
HT1080NT lethal: kills 2HG-producing HT-1080-NT fibrosarcoma cells; HT-1080-NT fibrosarcoma viability, CellTiter-Glo ATP luminescence, 48 h; Potency, µM (top dose mostly 46.1 µM), without a hit: top-dose activity, negative = less viability, usual class: cytotoxic; 360,000 tested, 1.6% active; AID 686970;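 also: NT is the 2HG producing partner of a matched IDH1 knockdown line; 0% = DMSO-treated cells and -100% = media-only wells without cells; nearly all actives have a fitted effect of over 55% in size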
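A 48-hour cytotoxicity screen used HT-1080-NT cells plated 2 hours before compound delivery. ATP-based CellTiter-Glo luminescence measured viability, normalized to DMSO and no-cell controls.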
TGFb inhibitor: TGF-b pathway inhibition | AID 588855 | HepG2 CAGA-GFP TGF-b/SMAD3 reporter, GFP fluorescence, 18 h; TGF-beta stimulated, 500 pg/mL final | 410,000 tested, 1.2% active | Potency, µM (series often up to 46.1 µM), without a hit: top-dose activity, negative = inhibition, actives largely listed as inhibitors; also: % is scaled to controls: 0 for no effect and ±100 for the full control effect; nearly all actives have a fitted effect of over 65% in size
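Using HEPG2 CAGA-GFP reporter cells at 1000 cells/well, we pinned test compounds, stimulated with recombinant TGF-beta (500 pg/mL final) and measured total well GFP after 18 h.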
HT1080 IDH1KD tx: kills HT-1080 cells with IDH1 knockdown; 360,000 tested, 2% active; HT-1080 IDH1 knockdown viability, ATP luminescence, 48 h; Potency, µM (doses to about 46.1 µM), inactives show at the highest dose activity, negative = toxicity, actives largely listed as cytotoxic;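 also: 0% = DMSO wells and -100% = cell-free medium wells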
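Assay cells: HT-1080 with IDH1 knockdown, 750 per well, RPMI/5% FBS. Exposure: 48 h at 37 °C following 2 h pre-incubation. Read: CellTiter-Glo luminescence; fitted concentration-response, curve class assigned.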
* hit, by the source's call; ? = inconclusive; . = no result shown; [ ] = another dose, or the depositor's remark. Calls follow the shape of the dose curve; as a rule, active = well fitted curve in the direction sought with a large enough effect; inconclusive = small, poorly fitted or top-dose-only effect, or another doubt; inactive = no such curve, though single readings can be large; an effect the other way counts as inactive or inconclusive. Potency is read from the fitted curve at half-maximal effect.

SMILES | DT40 TDP1 no CPT | HepG2 viability | TDP1 cell CPT | HT1080NT lethal | TGFb inhibitor | HT1080 IDH1KD tx
CC(=O)N(C)c1ccc(NC(=O)/C=C/c2ccccc2Cl)cc1 | 13µM* | -15.4% | ? | -15.7% | 4.0% | -17.3%
CCOC(=O)CC1c2cc(OCC)c(OCC)cc2CCN1C(=O)Nc1cccc(Cl)c1 (stereo not drawn) | 16.4µM* | -21.8% | ? | . | -10.7% | .
COc1cc(NC(=O)c2cccc(C)c2)c(OC)cc1NC(=O)CN1CCCCC1 | 16.4µM* | -27.1% | ? | -1.5% | -6.2% | -10.8%
O=C(CN1C(=O)NC2(CCc3ccccc32)C1=O)NCc1cccc(C(F)(F)F)c1 (stereo not drawn) | -21.2% | -4.4% | -0.9% | 5.9% | 0.6% | -16.3%
Cc1ccccc1Cc1c(C)nc2nc(SCC(=O)NC(C)c3ccccc3)nn2c1C (stereo not drawn) | ? | -3.6% | 16.4µM* | . | -28.3% | .
COc1ccc(CNC(=O)N2[C@H]3CC[C@@H]2C=C(c2ccc(F)cc2OCc2ccccc2)C3)cc1OC | 7.31µM* | -0.7% | 8.2µM* | 12.7% | 7.0% | -2.0%
c1ccc2c(c1)nc(N1CCOCC1)c1nncn12 | ? | 1.3% | -6.1% | -1.7% | 21.9% | 11.1%
CCn1c(COc2cccc(C)c2C)nnc1SCC(=O)N1CCN(c2ccc(OC)cc2)CC1 | 20.6µM* | 4.0% | 20.6µM* | -8.3% | -2.3% | -19.1%
O=C(Nc1ccccc1)NC1CCCc2ccccc21 (stereo not drawn) | 18.4µM* | -4.0% | ? | 9.4% | 1.0% | -1.9%
COC(=O)c1cn(-c2ccccc2)nc1-c1ccc(OC)cc1 | ? | -29.7% | -1.5% | -9.5% | -2.1% | -3.3%
CS(=O)(=O)N1CCC(c2noc(-c3ccc(C(F)(F)F)cc3)n2)CC1 | 10.3µM* | -30.9% | 9.2µM* | -16.3% | -23.0% | -2.5%
Cc1ccc(C)c(C(=O)CSc2nnc(C)s2)c1 | ? | -3.5% | 6.9% | 5.0% | -16.1% | 15.1%
Cc1ccc(S(=O)(=O)N2CCC(=O)N(CCOCc3ccc(Cl)cc3)CC2)cc1 | 16.4µM* | -23.9% | 11.6µM* | -19.5% | ? | -2.1%
CN(c1ccc(C(=O)NCCSCc2ccc(Cl)cc2)cc1)S(=O)(=O)c1ccccc1 | 16.4µM* | -8.2% | 16.4µM* | 7.1% | -4.4% | 4.8%
COc1cccc(CNC(=O)c2c(OC)cc(=O)n3c2CCN(C(=O)C2CC24CCCCC4)CC3)c1 (stereo not drawn) | -15.1% | . | -0.5% | . | . | .
COCC1CCCN(C(=O)c2ccc(OC3CCN(Cc4ccccn4)CC3)cc2)C1 (stereo not drawn) | -22.6% | -4.6% | -2.8% | 0.0% | 0.4% | 15.6%
CCc1ccc(NC(=O)CSc2ncc(S(=O)(=O)c3cc(C)ccc3C)c(=O)[nH]2)cc1 | . | -28.3% | . | . | -10.3% | .
O=C(Nc1nc(-c2ccc([N+](=O)[O-])cc2)cs1)c1c(F)cccc1F | 4.61µM* | -9.6% | -2.9% | -7.3% | 0.0% | -11.8%
COc1ccc2nc(C)cc(N3CC(C)OC(C)C3)c2c1 (stereo not drawn) | -29.9% | 1.7% | ? | -3.2% | 13.0% | 6.0%
COC(=O)c1ccc(CN(C)S(=O)(=O)c2cccs2)cc1 | 3.1% | 1.9% | -2.3% | 16.1% | -0.1% | 3.5%
C=CCC[C@H](Cc1ccc(F)cc1)C(=O)OC[C@@H](Cc1c[nH]c2ccccc12)NC(=O)[C@@H](CC=C)CC(=O)N(CCO)Cc1ccccc1 | ? | -3.9% | ? | ? | ? | ?
COc1cc(OC)c(OC)cc1/C=c1\[nH]c(=O)/c(=C/c2cc(OC)c(OC)cc2OC)[nH]c1=O | 0.708µM* | -23.7% | 0.794µM* | . | ? | .
CCOc1ccc(C(=O)c2cn(CC(=O)Nc3ccc(F)c(F)c3)c3cc4c(cc3c2=O)OCCO4)cc1 | 25.9µM* | -5.6% | ? | . | ? | .
CCc1nn(CC(=O)N2CC(C)CC(C)C2)c(=O)c2cccn12 (stereo not drawn) | 13.7% | 0.4% | 5.2% | 4.2% | 0.0% | 0.0%
O=S1(=O)Nc2c(ccc3cccnc23)-c2ccccc21 | 1.46µM* | -48.1% | 1.16µM* | 0.562µM* | 1.26µM* | 0.316µM*
SMILES | DT40 TDP1 no CPT | HepG2 viability | TDP1 cell CPT | HT1080NT lethal | TGFb inhibitor | HT1080 IDH1KD tx
Cc1cn([C@H]2C[C@H](O)[C@@H](CNC(=O)[C@H](N)Cc3cn(COCc4ccccc4)cn3)O2)c(=O)[nH]c1=O | 0.3% | -3.1% | -1.3% | 2.4% | -4.6% | 2.6%
O=[N+]([O-])c1ccccc1CN1CCN(Cc2ccccn2)CC1 | ? | -38.3% | 25.9µM* | 3.1% | 0.0% | 1.2%
CCCCCCCCCCCCN1[C@@H](CC(=O)OC)c2cc(F)ccc2S1(=O)=O | 10µM* | -3.6% | ? | ? | ? | 7.2%
CCOc1ccc2nc(NC(=O)c3ccoc3C)sc2c1 | 8.2µM* | 1.78µM* | 9.2µM* | 2.31µM* | -15.4% | 3.66µM*
O=c1c(CCc2ccccc2)nc2cnc(N3CCNCC3)nc2n1-c1ccccc1 | 4.5% | . | -26.9% | . | . | .
O=C(C1CCCN(Cc2ccccc2Br)C1)N1CCCCC1 (stereo not drawn) | -27.1% | -8.6% | -1.7% | -0.1% | -3.7% | 1.2%
CCCc1nnc(NC(=O)CCC(=O)N2CCN(Cc3cc(Cl)ccc3OC)CC2)s1 | ? | -25.4% | -27.2% | 1.6% | -5.5% | -10.0%
CCOC(=O)CC1c2nc3ccccc3cc2CN1C(=O)OCC (stereo not drawn) | ? | -18.6% | ? | 4.6% | -11.6% | 9.4%
O=S(=O)(c1cccc(C(F)(F)F)c1)n1c(/C=C/c2ccccc2)nc2ccccc21 | 10.3µM* | -19.9% | 8.2µM* | . | 4.5% | .
CCN(CC)S(=O)(=O)c1ccc2c(c1)c(=O)c(C(=O)N1CCN(c3ccc(F)cc3)CC1)cn2C | -26.8% | -11.4% | -17.2% | . | -28.5% | .
CC(OC(=O)c1cccc(S(=O)(=O)Nc2cccc(C(F)(F)F)c2)c1)C(=O)Nc1ccc2c(c1)OCCO2 (stereo not drawn) | 16.4µM* | -32.4% | -21.7% | -15.4% | ? | -9.3%
CCN(CC)c1ccc(NC(=O)CCc2nc3cccnc3n2Cc2cccs2)c(C)c1 | ? | -11.4% | ? | . | 10.4% | .
CCO[C@H]1OC(C(=O)N2CCN(Cc3ccc4c(c3)OCO4)CC2)=C[C@@H](c2csc3ccccc23)[C@@H]1CCCO | ? | -5.2% | ? | ? | ? | ?
COC(CNC(=O)CN1CCN(Cc2ccccc2F)C1=O)OC | -6.2% | 6.9% | -5.2% | 6.2% | -11.7% | 4.1%
CCN(CC)CCOc1ccc2c(c1)C(=NO)c1cc(OCCN(CC)CC)ccc1-2 | 18.4µM* | -71.8% | 18.4µM* | 10µM* | 11.2µM* | 7.08µM*
O=C(CCc1c[nH]c2ccccc12)N/N=C/c1ccc2c(c1)OCO2 | 23.1µM* | -7.7% | -13.5% | -10.3% | -9.3% | -23.9%
COc1ccc(S(=O)(=O)N2CCOCC2)cc1NC(=O)COc1ccc(C)cc1 | ? | -3.5% | ? | 0.0% | 1.9% | -2.7%
Cc1cc(C)c2nc(-c3ccncc3)cc(C(=O)N3CCN(Cc4ccccc4Cl)CC3)c2c1 | ? | -74.2% | ? | ? | ? | ?
